Test results published in PubChem BioAssay (NCATS).
Results filed as inconclusive are left out. Entries that show only a call come without a potency. Activity calls are given as the source filed them. Unless noted, calls follow the shape of the dose curve; as a rule, active = well fitted curve in the direction sought with a large enough effect; inconclusive = small, poorly fitted or top-dose-only effect, or another doubt; inactive = no such curve, though single readings can be large; an effect the other way counts as inactive or inconclusive.

Legend:
[1] = target: Ubiquitin carboxyl-terminal hydrolase 2 (Homo sapiens) (UniProt O75604); assay: qHTS Validation Assay for Inhibitors of Ubiquitin-specific Protease USP2a Using CHOP2 as the Reporter (AID 463106); also: potency is read from the fitted curve at half-maximal effect
How it was run: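 USP2 core (10nM final) was preincubated with compound for 30min at RT in 20mM Tris-HCl pH 8.0, 2mM CaCl2, 2mM beta-mercaptoethanol, 0.05% CHAPS. Ub-CHOP2 and reporter substrate (25nM each) were added, and fluorescence (Ex 485/Em 531nm) was read after 60min.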

[2] = target: Beta-2 adrenergic receptor (Homo sapiens) (UniProt P07550); assay: qHTS validation assay of beta-arrestin-biased ligands of beta2-adrenergic receptor (AID 485366)
How it was run: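 Tango cells (recombinant beta2-AR with recombinant beta-arrestin; recruitment releases tTA driving luciferase) were treated with compounds titrated up to 46 microM for 18 hr at 37 degrees C. Luminescence gave %Activity, and concentration-response curves were curve-classified.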

[3] = target: Thioredoxin reductase 1, cytoplasmic (Rattus norvegicus) (UniProt O89049); assay: qHTS Assay for Inhibitors of Mammalian Selenoprotein Thioredoxin Reductase 1 (TrxR1) (AID 488773); details: Potency: inhibition; also: nearly all actives have a fitted effect of over 40% in size; also: potency is read from the fitted curve at half-maximal effect
How it was run: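 Steps: enzyme (90 nM) plus NADPH (400 uM final), 5 min at ~22 deg C; compound added, 15 min; selenite (400 uM final) added; fluorescence followed for 8 min. Concentration-response curves derived from the normalized delta values.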

[4] = target: ATP-dependent 6-phosphofructokinase (Trypanosoma brucei brucei) (UniProt O15648); assay: qHTS Validation Assay to Find Inhibitors of T. brucei phosphofructokinase (AID 485368); also: potency is read from the fitted curve at half-maximal effect
How it was run: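 Compounds (up to 57 uM, titration series) were pinned into substrate buffer, then 1.25 nM PFK added; after 45 min at room temperature, ADP product was quantified by ADP-Glo luminescence and concentration-response curves fitted.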

[5] = target: Thioredoxin reductase 1, cytoplasmic (Rattus norvegicus) (UniProt O89049); assay: qHTS Assay for Substrates of Mammalian Selenoprotein Thioredoxin Reductase 1 (TrxR1) (AID 488772);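 also: NADPH fluorescence in the first read after selenite addition and not the 8 min delta; series mostly up to about 57 µM; a drop in NADPH fluorescence below the no-compound background marks a TrxR1 substrate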
How it was run: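 Quantitative HTS in Tris-HCl buffer at pH 7.5 with EDTA and Tween-20, using rat TrxR1, 400 uM NADPH and 400 uM selenite (final). A fall in initial NADPH fluorescence relative to background marked substrate behaviour.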

[6] = target: DNA polymerase III PolC-type (Bacillus subtilis (strain 168)) (UniProt P13267); assay: qHTS Validation Assay for the Inhibitors of DNA Replication in Gram-Positive Bacteria (AID 485295);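 also: PicoGreen fluorescence of double-stranded DNA made on primed circular M13 template; series mostly up to about 57 µM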
How it was run: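 Reconstituted B. subtilis Pol III holoenzyme (PolC, beta clamp, SSB, primase) preincubated with compound, then M13Gori single-stranded circular template with dNTPs/NTPs added; room temperature reaction. Stopped with EDTA/PicoGreen; dsDNA fluorescence read, EDTA as full-inhibition control.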

[7] = target: Tumor susceptibility gene 101 protein (Homo sapiens) (UniProt Q99816); assay: qHTS Validation Assay for Iinhibitors of HIV-1 Budding by Blocking the Interaction of PTAP/TSG101 (AID 485342; calls by dose curve)
How it was run: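 Tsg101 binding domain (10 uM) with FITC-labeled PTAP peptide (50 nM) in HEPES pH 7.5 buffer, 20 min at r.t. with compounds. Binding measured by fluorescence polarization.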

[8] = qHTS Validation Assay to Find Inhibitors of Chronic Active B-Cell Receptor Signaling (AID 485345; active = well fitted curve in the direction sought with a large enough effect in the main read-out, with a control signal flat, not every such curve was filed as active)
How it was run: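 TMD8 ABC-DLBCL cells with dox-inducible green luciferase–IκBα fusion and red native luciferase; compounds 46 uM–3 nM, 4 h at 37C with doxycycline in 0.5% FBS IMDM. Green/red ratio normalized to basal and 10 uM MG-132.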

[9] = Quantitative high throughput screen for delayed death inhibitors of the malarial parasite plastid, 96 hour incubation (AID 488745); also: nearly all actives have a fitted effect of over 70% in size; also: potency is read from the fitted curve at half-maximal effect
How it was run: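 Growth of reporter-bearing P. falciparum in red cells is measured after 96 h with compound, covering two erythrocytic cycles. Luminescence from the integrated luciferase serves as the growth signal.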

[10] = Quantitative high throughput screen for delayed death inhibitors of the malarial parasite plastid, 48 hour incubation (AID 488752); also: nearly all actives have a fitted effect of over 65% in size; also: potency is read from the fitted curve at half-maximal effect
How it was run: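 One parasite generation (48 h, 37 C, 5% CO2) of luciferase-reporter P. falciparum in erythrocytes is run with test compound; decreased luminescence indicates inhibited growth.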

Chain of Thioredoxin reductase 1, cytoplasmic (Rattus norvegicus) (O89049 whole entry, looked up): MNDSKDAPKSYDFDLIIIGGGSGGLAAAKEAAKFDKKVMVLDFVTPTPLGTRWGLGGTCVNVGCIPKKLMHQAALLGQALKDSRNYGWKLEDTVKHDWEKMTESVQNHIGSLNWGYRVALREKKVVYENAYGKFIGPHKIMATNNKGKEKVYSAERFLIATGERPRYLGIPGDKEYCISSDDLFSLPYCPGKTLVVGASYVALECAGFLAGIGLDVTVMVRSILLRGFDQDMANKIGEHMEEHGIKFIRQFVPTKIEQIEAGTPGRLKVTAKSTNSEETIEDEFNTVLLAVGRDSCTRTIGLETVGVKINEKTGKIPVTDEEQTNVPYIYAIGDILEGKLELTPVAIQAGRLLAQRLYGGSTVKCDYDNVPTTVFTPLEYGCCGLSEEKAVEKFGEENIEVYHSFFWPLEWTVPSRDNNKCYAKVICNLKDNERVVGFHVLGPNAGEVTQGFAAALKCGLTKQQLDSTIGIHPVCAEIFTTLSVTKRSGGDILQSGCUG
Chain of Tumor susceptibility gene 101 protein (Homo sapiens) (Q99816 whole entry, looked up, the tested form may be a part): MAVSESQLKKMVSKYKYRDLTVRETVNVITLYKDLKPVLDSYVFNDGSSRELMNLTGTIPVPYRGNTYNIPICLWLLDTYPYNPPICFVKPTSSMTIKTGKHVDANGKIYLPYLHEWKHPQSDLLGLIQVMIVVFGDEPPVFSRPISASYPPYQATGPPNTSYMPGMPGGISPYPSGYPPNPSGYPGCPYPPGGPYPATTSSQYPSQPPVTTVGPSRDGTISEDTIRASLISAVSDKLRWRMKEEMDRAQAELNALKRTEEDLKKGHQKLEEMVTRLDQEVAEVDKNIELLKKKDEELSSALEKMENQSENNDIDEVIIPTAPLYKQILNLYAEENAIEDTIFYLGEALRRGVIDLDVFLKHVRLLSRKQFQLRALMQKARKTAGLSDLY
Chain of ATP-dependent 6-phosphofructokinase (Trypanosoma brucei brucei) (O15648 whole entry, looked up): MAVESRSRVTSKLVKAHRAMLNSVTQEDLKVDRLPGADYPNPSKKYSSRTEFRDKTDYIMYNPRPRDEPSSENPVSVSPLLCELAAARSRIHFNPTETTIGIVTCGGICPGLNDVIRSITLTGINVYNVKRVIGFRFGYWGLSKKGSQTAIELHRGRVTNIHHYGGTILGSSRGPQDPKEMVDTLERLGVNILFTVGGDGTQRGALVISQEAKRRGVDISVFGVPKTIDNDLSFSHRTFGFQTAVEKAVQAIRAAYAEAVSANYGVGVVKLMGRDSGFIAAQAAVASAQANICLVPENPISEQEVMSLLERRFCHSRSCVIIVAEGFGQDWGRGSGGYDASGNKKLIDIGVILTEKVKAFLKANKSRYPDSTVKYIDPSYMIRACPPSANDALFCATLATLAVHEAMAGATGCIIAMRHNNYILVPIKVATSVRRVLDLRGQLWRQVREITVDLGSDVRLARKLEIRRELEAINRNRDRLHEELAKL
Chain of DNA polymerase III PolC-type (Bacillus subtilis (strain 168)) (P13267 whole entry, looked up): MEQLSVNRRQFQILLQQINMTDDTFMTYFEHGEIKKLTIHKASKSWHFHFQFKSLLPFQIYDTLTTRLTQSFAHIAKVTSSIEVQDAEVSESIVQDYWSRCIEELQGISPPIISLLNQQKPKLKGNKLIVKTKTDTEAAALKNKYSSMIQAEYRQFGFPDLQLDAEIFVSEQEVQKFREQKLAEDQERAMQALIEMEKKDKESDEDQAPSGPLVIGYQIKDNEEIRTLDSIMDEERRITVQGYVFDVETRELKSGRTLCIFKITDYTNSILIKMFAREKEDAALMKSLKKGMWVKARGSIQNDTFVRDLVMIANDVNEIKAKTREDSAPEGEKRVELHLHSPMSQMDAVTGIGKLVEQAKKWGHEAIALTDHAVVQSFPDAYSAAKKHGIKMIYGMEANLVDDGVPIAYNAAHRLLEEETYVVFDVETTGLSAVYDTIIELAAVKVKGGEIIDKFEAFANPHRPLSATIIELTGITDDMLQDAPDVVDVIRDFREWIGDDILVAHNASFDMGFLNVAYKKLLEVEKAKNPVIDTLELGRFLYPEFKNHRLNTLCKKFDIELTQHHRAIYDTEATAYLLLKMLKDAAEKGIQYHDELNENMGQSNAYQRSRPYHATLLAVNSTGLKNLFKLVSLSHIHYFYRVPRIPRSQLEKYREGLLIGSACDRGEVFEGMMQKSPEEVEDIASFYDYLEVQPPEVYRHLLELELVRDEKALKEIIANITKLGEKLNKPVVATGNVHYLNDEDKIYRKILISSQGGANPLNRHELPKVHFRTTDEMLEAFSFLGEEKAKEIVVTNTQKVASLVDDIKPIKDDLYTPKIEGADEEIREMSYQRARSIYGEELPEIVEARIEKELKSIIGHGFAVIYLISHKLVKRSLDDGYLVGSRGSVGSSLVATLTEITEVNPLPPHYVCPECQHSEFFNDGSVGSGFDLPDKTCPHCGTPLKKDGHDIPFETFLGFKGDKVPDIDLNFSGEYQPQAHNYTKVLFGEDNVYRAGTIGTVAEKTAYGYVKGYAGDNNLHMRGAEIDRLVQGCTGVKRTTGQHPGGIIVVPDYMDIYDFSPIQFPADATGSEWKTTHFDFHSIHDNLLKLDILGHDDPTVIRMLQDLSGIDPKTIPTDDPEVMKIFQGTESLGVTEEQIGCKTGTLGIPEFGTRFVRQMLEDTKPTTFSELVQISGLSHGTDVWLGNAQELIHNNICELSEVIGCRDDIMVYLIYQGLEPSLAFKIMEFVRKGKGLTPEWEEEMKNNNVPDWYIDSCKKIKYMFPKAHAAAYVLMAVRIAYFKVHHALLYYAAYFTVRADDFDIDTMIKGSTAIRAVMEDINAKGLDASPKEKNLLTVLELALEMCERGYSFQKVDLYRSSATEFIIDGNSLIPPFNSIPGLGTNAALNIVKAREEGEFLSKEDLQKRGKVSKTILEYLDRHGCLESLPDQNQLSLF
Chain of Beta-2 adrenergic receptor (Homo sapiens) (P07550 whole entry, looked up): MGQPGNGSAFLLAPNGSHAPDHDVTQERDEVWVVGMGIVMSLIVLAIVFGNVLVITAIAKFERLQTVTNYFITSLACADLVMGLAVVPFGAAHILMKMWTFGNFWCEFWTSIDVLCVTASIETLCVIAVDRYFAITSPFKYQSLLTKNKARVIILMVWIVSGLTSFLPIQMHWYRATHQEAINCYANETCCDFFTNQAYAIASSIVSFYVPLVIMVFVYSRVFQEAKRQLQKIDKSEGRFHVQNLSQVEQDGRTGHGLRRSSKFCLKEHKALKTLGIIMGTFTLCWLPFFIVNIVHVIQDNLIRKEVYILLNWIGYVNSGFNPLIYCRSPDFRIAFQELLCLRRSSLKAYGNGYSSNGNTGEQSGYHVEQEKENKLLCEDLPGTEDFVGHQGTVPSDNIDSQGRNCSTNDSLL
Chain of Ubiquitin carboxyl-terminal hydrolase 2 (Homo sapiens) (O75604 whole entry, looked up): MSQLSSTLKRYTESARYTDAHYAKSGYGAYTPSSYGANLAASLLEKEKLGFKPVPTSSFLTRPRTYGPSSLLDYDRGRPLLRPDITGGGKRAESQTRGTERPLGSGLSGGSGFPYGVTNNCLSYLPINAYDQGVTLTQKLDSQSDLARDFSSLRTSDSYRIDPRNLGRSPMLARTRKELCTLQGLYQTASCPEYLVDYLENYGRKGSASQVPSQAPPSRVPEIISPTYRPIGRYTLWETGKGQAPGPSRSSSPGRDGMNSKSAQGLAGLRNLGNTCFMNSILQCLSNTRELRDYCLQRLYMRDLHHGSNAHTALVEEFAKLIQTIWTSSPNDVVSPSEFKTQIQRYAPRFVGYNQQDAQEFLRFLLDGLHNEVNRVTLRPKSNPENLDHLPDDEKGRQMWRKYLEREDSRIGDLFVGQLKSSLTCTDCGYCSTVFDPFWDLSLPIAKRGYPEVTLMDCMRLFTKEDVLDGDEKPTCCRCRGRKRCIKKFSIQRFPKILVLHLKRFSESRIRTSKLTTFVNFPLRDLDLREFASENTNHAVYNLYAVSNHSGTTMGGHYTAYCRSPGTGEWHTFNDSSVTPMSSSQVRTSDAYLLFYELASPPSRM

Structure (SMILES)	Potency [1]	outcome [2]	Potency [3]	Potency [4]	Potency [5]	Potency [6]	outcome [7]	outcome [8]	Potency [9]	Potency [10]
CNCC[C@H](Oc1ccc(C(F)(F)F)cc1)c1ccccc1	inactive	inactive	inactive							
CN1CCc2cccc3c2C1Cc1ccc(O)c(O)c1-3 (stereo unspecified)	inactive	inactive	9.47 µM (active)	12 µM (active)	inactive					
Cc1nc2sccn2c(=O)c1CCN1CCC(=C(c2ccccc2)c2ccc(F)cc2)CC1		inactive	inactive		inactive	inactive	inactive	inactive		
C#CCN1C(C)=C(C(=O)OC)C(c2cccc([N+](=O)[O-])c2)C(C(=O)OCC)=C1C (stereo unspecified)	inactive	inactive	inactive	inactive			inactive		8.28 µM (active)	
CN(C)C(N)=NCCC[C@H](N)C(=O)O		inactive	inactive	inactive	inactive	inactive	inactive	inactive	inactive	inactive
Oc1cc(O)cc(/C=C/c2ccc(O)c(O)c2)c1	inactive	inactive		3.79 µM (active)	inactive					
NCCCS(=O)(=O)O	inactive	inactive			inactive			inactive		inactive
C[N+](C)(C)CCOP(=O)(O)OP(=O)([O-])OC[C@H]1O[C@@H](n2ccc(N)nc2=O)[C@H](O)[C@@H]1O		inactive	inactive	inactive	inactive	inactive	inactive	inactive		
Nc1nc(Nc2ccccc2)nc2c1ncn2[C@@H]1O[C@H](CO)[C@@H](O)[C@H]1O	inactive	inactive	inactive		inactive		inactive			
N#C/C(=C\c1ccc(O)c(O)c1)C(=O)NCCCc1ccccc1	inactive	inactive	inactive		inactive					
COc1ccc2c(c1)CCC1C2CC[C@@]2(C)C1CC[C@@H]2NCCCCCCN1C(=O)CCC1=O (stereo partly specified)	inactive	inactive	inactive		inactive		inactive			
CCCCCCCCc1ccc(-c2ccc(C(=O)O)cc2)cc1	inactive	inactive	inactive	inactive	inactive		inactive			
N#C/C(=C\c1ccc(O)c(O)c1)C(=O)NCc1ccccc1	inactive	inactive		13.5 µM (active)	inactive		inactive		inactive	
O=C(O)[C@@H]1C[C@H](C(=O)O)N1	inactive	inactive	inactive	inactive	inactive			inactive	inactive	
COc1cccc(OC)c1OCCNCC1COc2ccccc2O1 (stereo unspecified)		inactive	inactive		inactive	inactive	inactive	inactive	inactive	
Cc1cc(NC2CCCCC2)nc(-n2nc(C)cc2C)n1	inactive	inactive	inactive					inactive		
O=C1O/C(=C/Br)CCC1c1cccc2ccccc12 (stereo unspecified)	inactive	inactive	2.67 µM (active)		inactive		inactive		inactive	

Structure (SMILES)	Potency [1]	outcome [2]	Potency [3]	Potency [4]	Potency [5]	Potency [6]	outcome [7]	outcome [8]	Potency [9]	Potency [10]
CN1C2CCC1CC(OC(=O)C(O)c1ccccc1)C2 (stereo unspecified)			inactive	inactive		inactive	inactive	inactive	inactive	
CN1CCc2cc(O)c(O)cc2C(c2ccccc2)C1 (stereo unspecified)		inactive	inactive		inactive	inactive	inactive	inactive	inactive	
C=C[C@@H]1CN2CC[C@@H]1C[C@H]2[C@H](O)c1ccnc2ccc(OC)cc12		inactive			inactive	inactive	inactive	inactive	0.0329 µM (active)	0.0928 µM (active)
CCCC1(C)C(C#N)(C#N)C1(C#N)C#N	inactive		10.6 µM (active)	inactive						
N#C/C(=C\c1c[nH]c2ccccc12)C(=O)c1ccc(O)c(O)c1	inactive	inactive	inactive				inactive		inactive	inactive
CC12C(=O)OC(=O)C1(C)C1CCC2O1 (stereo unspecified)	inactive		inactive		inactive		inactive		3.29 µM (active)	
COc1ccccc1N1CCN(CCN(C(=O)c2ccc(I)cc2)c2ccccn2)CC1	inactive		inactive	inactive			inactive			
NC(=O)C(=O)O		inactive	inactive	inactive	inactive	inactive	inactive	inactive	inactive	inactive
CCCCCCCCCCCCCCCCCC(=O)NCC(COP(=O)([O-])OCC[N+](C)(C)C)OCC (stereo unspecified)	inactive		inactive	inactive	inactive		inactive		inactive	
C=C[C@H]1CN2CC[C@@H]1C[C@@H]2[C@@H](O)c1ccnc2ccc(OC)cc12				inactive		inactive	inactive	inactive		
N[C@@H](CC(=O)O)C(=O)O		inactive	inactive	inactive	inactive	inactive	inactive	inactive	inactive	
CN(C)c1nc2c(Br)c(Br)c(Br)c(Br)c2[nH]1	inactive	inactive		inactive	inactive		inactive			
O=C(CCCCCN1CCN(c2ccccc2-c2ccccc2)CC1)NC1CCCc2ccccc21 (stereo unspecified)	inactive	inactive	inactive	inactive	inactive		inactive			
OCC1O[C@H]([S-])[C@H](O)[C@@H](O)[C@@H]1O.[Au+] (stereo partly specified)	18.5 µM (active)	inactive	0.0752 µM (active)	2.69 µM (active)	inactive		inactive			
CC(COc1ccc(/C=C/c2ccccc2)cc1)[N+](C)(C)C (stereo unspecified)		inactive	inactive	inactive		inactive	inactive	inactive	2.08 µM (active)	3.29 µM (active)
CN1C2CC(OC(=O)[C@H](CO)c3ccccc3)CC1C1OC12 (stereo partly specified)		inactive	inactive	inactive		inactive	inactive	inactive		
